Where “and” joins values, the source holds several entries; their conditions need not be identical. Equal values may be shown once. Out of some 350,000 compounds screened, about 31,000 (8.9%) were called active. Roughly 15% stayed inconclusive and do not appear here. The list comes from a sample in which actives are over-represented; it also holds similar structures and randomly drawn compounds. Where a call stands in place of a potency, no number is given. Values without a mark were called inactive. The call rests on the fitted dose curve; in most records, active means well fitted inhibition curve with a large enough effect; inconclusive means small, poorly fitted or top-dose-only effect; inactive means no such curve, though single readings can be large or run the other way.
Potency means the concentration at half of the fitted maximal effect.

The target in this assay is Histone-lysine N-methyltransferase EHMT2 (Homo sapiens) (UniProt Q96KQ7). The assay can be described thus: qHTS Assay for Inhibitors of Histone Lysine Methyltransferase G9a. Further: nearly all actives have a fitted effect of over 75% in size. The note with it: G9a H3K9 monomethylation, AlphaScreen, 2 h; series mostly up to 59 µM. In outline: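 AlphaScreen detection with an anti-monomethyl H3K9 antibody quantified product after a 2 h room-temperature reaction containing 500 nM biotinylated H3K9 peptide, 20 µM SAM and 20 nM enzyme, which had been preincubated 15 min with compound.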
Sequence of Histone-lysine N-methyltransferase EHMT2 (Homo sapiens) (Q96KQ7 913-1193 limits assumed): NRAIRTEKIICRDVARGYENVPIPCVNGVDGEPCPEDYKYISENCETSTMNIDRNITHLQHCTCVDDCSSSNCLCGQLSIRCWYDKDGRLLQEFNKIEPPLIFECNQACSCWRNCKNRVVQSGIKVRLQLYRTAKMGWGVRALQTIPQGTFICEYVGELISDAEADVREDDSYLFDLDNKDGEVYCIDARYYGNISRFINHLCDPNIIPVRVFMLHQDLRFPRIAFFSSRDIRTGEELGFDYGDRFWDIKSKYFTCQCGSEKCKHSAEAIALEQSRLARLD
With `Cc1ccc(CC(=O)Nc2ccc(OC(F)F)c(Cl)c2)cc1C`, the Potency result is “inactive”.

Consider `Cc1ccc2cccc(NC(=O)C(C)Oc3ccc(C)c(C)c3)c2n1` (stereo not drawn), for which the Potency entry is “inactive”.

Take `Cc1ccc(NC(=O)COC(=O)CN2CCCCCC2=O)c(C)c1`: the Potency entry was “inactive”.

Regarding `COc1ccc(-n2c(SC)nc3sc4c(c3c2=O)CCN(C(C)=O)C4)cc1`, the Potency entry was “inactive”.

As for `Cc1ccc(NC(=O)CN(C)C(=O)Cn2nnc(-c3ccccc3)n2)cc1`, the activity, negative = inhibition is 1.83% [at 102 µM].

With `C#CCNc1ccc(C(=O)OCC)cc1`, the Potency result is “inactive”.

For the molecule `COC(=O)c1sc(NC(=O)COC(=O)C2CCC2)c(C(=O)OC)c1C`, the activity, negative = inhibition was 11.6% [at 102 µM].

Take `Cc1ccc(NC(=S)N(Cc2ccco2)C(C)c2cccs2)cc1` (stereo not drawn): the Potency entry was “inactive”.

Turning to `O=c1c2cc(-c3ccccc3)sc2nc2n1N=C(c1cccs1)CS2`, the Potency was 11.2 µM (active).

With `CC(C)CNC(=O)COC(=O)/C=C/c1ccccc1[N+](=O)[O-]`, the Potency result was “inactive”.

Consider `Cc1cc(C(=O)N/N=C\C(Br)=C\c2ccccc2)c(C)o1`, for which the Potency result was “inactive”.

As for `Cc1ccc(O)c(NC(=O)c2cc(-c3ccco3)on2)c1`, the Potency result was “inactive”.

On to `O=C(NC(=S)Nc1ccccc1N1CCCCC1)c1ccc(F)cc1`, for which the Potency result was “inactive”.

Turning to `Cc1nn(Cc2ccccc2)c(C)c1C(=O)N1CCN(CC(=O)Nc2ccccc2Cl)CC1`, the Potency result is “inactive”.

For the molecule `O=C(/C=C/c1ccccc1)c1ccoc1`, the activity, negative = inhibition was 10.3% [at 12.7 µM].

For the molecule `CN(C)CCn1c2c(c(SCC(=O)Nc3ccccc3C(F)(F)F)nc1=O)CCCC2`, the activity, negative = inhibition was 7.38% [at 0.501 µM].

Consider `Cc1ccc(OCCCCN2CCCCC2)c(Br)c1`, for which the Potency was 11.2 µM (active).

In the case of `Cc1cc(C)cc(NS(=O)(=O)c2cc3c(cc2C)NC(=O)CO3)c1`, the Potency result is “inactive”.

On to `Brc1ccccc1/C=N/Nc1nc2ccccc2o1`, for which the Potency result is “inactive”.

On to `CCOC(=O)c1c(C)[nH]c(C)c1S(=O)(=O)N1CCC(C(=O)Nc2ccc(C)c(Cl)c2)CC1`, for which the Potency entry was “inactive”.

`NC(=O)c1ccsc1NC(=O)COC(=O)Cc1n[nH]c(=O)c2ccccc12`: the activity, negative = inhibition was 1.16% [at 0.501 µM].

On to `CCOc1ccc(N2C(=O)CC(N(CCc3ccc(OC)c(OC)c3)C(=S)Nc3ccccc3)C2=O)cc1` (stereo not drawn), for which the Potency entry is “inactive”.

For the molecule `C=CCn1c(-c2ccccc2OCC)n[nH]c1=S`, the Potency is 7.08 µM (active).

In the case of `CC(=O)c1ccc(NC(=O)C2CCCN2S(=O)(=O)c2cccs2)cc1` (stereo not drawn), the Potency result was “inactive”.

With `O=C(Nc1ccc(F)cc1)N1CCCC(c2nc3c(nnn3Cc3ccccc3Cl)c(=O)[nH]2)C1` (stereo not drawn), the Potency entry is “inactive”.

In the case of `COc1cccc(OCC(O)CN2CCN(CCO)CC2)c1` (stereo not drawn), the Potency result is “inactive”.

For `COc1cccc(C(=O)NCc2ccc3c(c2)CCN3C(=O)c2ccncc2)c1`, the Potency result is “inactive”.

As for `COc1ccc(/C=N/N=C2/C(=O)Nc3ccccc32)cc1O`, the Potency result is “inactive”.

As to `CC1CCN(C(=O)Cn2c(=O)n(-c3ccc(Cl)cc3)c(=O)c3c4c(sc32)CCC4)CC1`, the Potency entry was “inactive”.

Take `CC(C)Cn1c(=O)c2ccccc2n2c(CCC(=O)N3CCN(c4cccc(Cl)c4)CC3)nnc12`: the Potency result is “inactive”.

As for `CC(=NCc1ccco1)c1c(C(F)(F)F)[nH]n(-c2nc3ccccc3s2)c1=O`, the activity, negative = inhibition was 1.72% [at 12.7 µM].

`CCNC(=S)NNC(=O)C1CCN(Cc2ccccc2)CC1`: the Potency entry was “inactive”.

With `Nc1nonc1-n1nnc(C(=O)N/N=C/c2c[nH]c3ccccc23)c1-c1ccccc1`, the Potency result is “inactive”.

For `Cc1ccccc1CSc1nc(-c2ccccc2)nc2c1Cc1c(CO)cnc(C)c1O2`, the Potency result was “inactive”.

Consider `Clc1ccc(C2=CSC3=Nc4cccc5cccc(c45)N23)cc1`, for which the Potency was 3.55 µM (active).

On to `COc1ccc(Cc2n[nH]c(=S)n2NC(=O)Nc2ccc(C)cc2)cc1`, for which the Potency was 8.91 µM (active).

For the molecule `O=C(CSc1nc(Nc2ccccc2)nc(N2CCOCC2)n1)Nc1cc(Cl)ccc1O`, the Potency was 50.1 µM (active).

Take `Cc1cccc(C)c1N1CCN(S(=O)(=O)N2CCOCC2)CC1`: the Potency was 39.8 µM (active).

As to `O=C(O)c1ccc(Cn2c(SCc3ccc(F)cc3)nc3ccncc32)cc1`, the Potency result is “inactive”.

As for `CCc1cccc(C)c1NC(=O)COC(=O)CC1CCCC1`, the Potency entry is “inactive”.

As to `CCOC(=O)N1CCN(C(c2cccnc2)c2ccc3cccnc3c2O)CC1` (stereo not drawn), the Potency was 0.316 µM (active).

For `Cc1cc(NC(=O)c2ccc(-c3ccc(Cl)cc3)o2)cc(-c2nc3ncccc3o2)c1O`, the Potency entry is “inactive”.

As to `CCOc1ccccc1NC(=O)COc1ccc(S(=O)(=O)N2CCCC2)cc1`, the Potency entry is “inactive”.

Turning to `COc1ccc(CNS(=O)(=O)c2cc3c4c(c2)CCN4C(=O)CC3)cc1`, the Potency entry was “inactive”.

Regarding `COc1ccc2ncc3c(-c4ccc(C)c(C)c4)nn(CC(=O)NC4CCCC4)c3c2c1`, the Potency result was “inactive”.

Consider `C=CCN1C(=NC(=O)COc2ccccc2)SC2CS(=O)(=O)CC21` (stereo not drawn), for which the Potency result was “inactive”.

For the molecule `Cc1ccccc1C(=O)Nc1nnc(S(=O)(=O)N(C)c2ccc(Cl)cc2)s1`, the Potency result is “inactive”.

In the case of `COc1ccccc1NC(=O)c1cc(C2CC2)nc2c1c(C)nn2-c1ccc(C)cc1`, the Potency entry is “inactive”.

Turning to `CC(=O)N1c2ccccc2N(Cc2ccc([N+](=O)[O-])cc2)C(=O)C1(C)C`, the Potency result is “inactive”.

In the case of `COc1ccc(N(Cc2cc3ccc(C)cc3[nH]c2=O)S(=O)(=O)c2ccccc2)cc1`, the Potency entry is “inactive”.

Take `CC1CN(C(=O)N2CCC(C(=O)NCc3cccs3)CC2)c2ccccc2O1` (stereo not drawn): the Potency result is “inactive”.

Turning to `CCOC(=O)c1ccccc1NC(=O)c1sc2nc(-c3ccc(F)cc3)cn2c1C`, the Potency result is “inactive”.

Take `CCOC(=O)C1=C(C)NC(SC)=NC1c1ccccc1` (stereo not drawn): the Potency was 2 µM (active).

Regarding `Cn1c(=O)cc(OCC(=O)N2CCN(c3ccccc3)CC2)c2ccccc21`, the Potency result was “inactive”.

For `O=C(CN1CCCCCC1)Nc1ccc(Cl)cc1F`, the Potency result is “inactive”.

Regarding `CCOC(=O)c1ccc(N2C(=O)CC(N3CCC(C(=O)OCC)CC3)C2=O)cc1` (stereo not drawn), the Potency was 35.5 µM (active).

Consider `O=c1[nH]c(=O)c2nc3ccccc3nc2[nH]1`, for which the activity, negative = inhibition was -3.42% [at 12.7 µM] and 46.4% [at 12.7 µM].

Consider `O=C(Nc1ccc(Br)cc1)c1ccc(Br)c(S(=O)(=O)NCc2ccccc2)c1`, for which the Potency result was “inactive”.

`CCN1CCN(CC(=O)c2cc(OC)c(OC)c(OC)c2)CC1`: the Potency is 39.8 µM (active).

On to `Cc1cc(C(=O)COc2ccc(Br)cc2F)c(C)n1C1CC1`, for which the Potency entry is “inactive”.

Consider `O=S(=O)(NCC(c1ccco1)N1CCOCC1)c1cc(F)ccc1F` (stereo not drawn), for which the Potency entry was “inactive”.

Consider `O=[N+]([O-])c1ccc(O)c(/C=N/Nc2ccccc2[N+](=O)[O-])c1`, for which the Potency is 20 µM (active).

Turning to `O=C(CN1CCN(S(=O)(=O)c2ccc(F)cc2)CC1)NC1CC1`, the activity, negative = inhibition was 6.21% [at 102 µM].

For the molecule `CCOc1ccc(CCNC(=O)Cn2nc(CC)n3c(cc4sc(CC)cc43)c2=O)cc1OCC`, the Potency result is “inactive”.

With `CCCC(=O)Nc1nnc(-c2ccccc2)o1`, the Potency is 39.8 µM (active).

On to `O=C(CC1SC(=Nc2ccccc2)N(Cc2ccccn2)C1=O)Nc1cccc(Cl)c1` (stereo not drawn), for which the Potency is 8.91 µM (active).

On to `Cn1c2ccc(F)cc2c2nnc(NN)nc21`, for which the Potency was 39.8 µM (active).

In the case of `O=C(CCCN1C(=O)/C(=C/c2cccs2)SC1=S)Nc1ccc(O)cc1`, the Potency entry was “inactive”.

`COc1ccccc1C(=O)NC(=O)COC(=O)C1CC1`: the Potency result was “inactive”.

For `CCOC(=O)c1ccc(NC(=O)CCn2cnnn2)cc1`, the Potency result was “inactive”.

Consider `Cc1ccc(CN2CCC(CNC(=O)c3cnn(-c4ccccc4Cl)c3C3CCN(C(=O)OC(C)(C)C)CC3)CC2)cc1`, for which the Potency result was “inactive”.

Consider `Cc1ccc(C(=O)NCCNC(=O)c2ccccc2)cc1`, for which the Potency result is “inactive”.

Regarding `CCC(C)N(C(=O)Cn1nc(C)c([N+](=O)[O-])c1C)C1CCS(=O)(=O)C1` (stereo not drawn), the Potency result is “inactive”.

As to `COc1cc(C(=S)N2CCOCC2)cc(OC)c1OC(=O)c1cc([N+](=O)[O-])cc([N+](=O)[O-])c1`, the Potency was 31.6 µM (active).

On to `O=c1oc2c(CN3CCCCC3)c(O)ccc2c2c1CCCCC2`, for which the Potency entry is “inactive”.

Take `CC(=O)c1ccc(S(=O)(=O)NC2CC(=O)N(c3ccc4c(c3)OCCO4)C2)cc1` (stereo not drawn): the Potency entry is “inactive”.

On to `Cc1ccc(Cl)c(OCC(=O)NN2CCN(C)CC2)c1`, for which the activity, negative = inhibition is 7.88% [at 102 µM].

Take `Cc1[nH]c2ccccc2c1C(c1ccccc1)c1cccs1` (stereo not drawn): the Potency entry is “inactive”.

Take `O=C(c1ccc(Cl)cc1)n1nc(-c2cccnc2)nc1NCc1ccc(F)cc1`: the Potency entry was “inactive”.

Take `Cc1nc(Nc2ccc3c(c2)OCCO3)c2nnn(Cc3ccccc3Cl)c2n1`: the Potency result was “inactive”.

Take `COc1cc(Br)c(-c2sc(Nc3ccccc3)n[n+]2-c2ccccc2)cc1OC`: the Potency was 28.2 µM (active).

As for `Cc1ccc(Cn2c(=N)c(S(=O)(=O)c3ccc(C)cc3)cc3c(=O)n4ccccc4nc32)cc1`, the Potency result was “inactive”.

With `O=C(CCN1C(=O)C2C3C=CC(C3)C2C1=O)Nc1ccccc1F` (stereo not drawn), the Potency result is “inactive”.

As for `COc1ccc(N2CCN(C(=O)c3cccs3)CC2)cc1`, the Potency is 50.1 µM (active).

As for `CCOC(=O)CN1C(=O)C(O)(CC(=O)c2ccccn2)c2ccccc21` (stereo not drawn), the Potency result is “inactive”.

With `Cc1ccc(NC(=O)NC(C)c2c(-n3cccc3)sc(C)c2C)c(C)c1` (stereo not drawn), the Potency result is “inactive”.

`C#CCOCCOCCOCCNc1nc(N2CCN(C(=O)CCCCCCCCCCNC(=O)[C@H]([C@@H](C)CC)n3cc(CCCCN=C(N)N)nn3)CC2)nc(N2CCN(C(=O)CCCCCCCCCCNC(=O)[C@H](CO)n3cc(CCCSC)nn3)CC2)n1`: the activity, negative = inhibition is 10.6% [at 2.33 µM].

For the molecule `C=CCn1c(-c2sc(-c3ccccc3)nc2C)n[nH]c1=S`, the Potency was 3.16 µM (active).

Turning to `COc1ccc(N2C(=O)CC(Sc3n[nH]c(-c4ccc(C)cc4)n3)C2=O)cc1` (stereo not drawn), the Potency is 1.58 µM (active).

Regarding `CCc1ccccc1OCC(=O)Nc1ccc(C)c(S(=O)(=O)N2CCCCCC2)c1`, the activity, negative = inhibition was 18.3% [at 12.7 µM].

For the molecule `Cc1cc2oc(=O)cc(CN3CCN(Cc4ccccc4)CC3)c2cc1C`, the activity, negative = inhibition was 8.68% [at 102 µM].

For `Cc1ccc(S(=O)(=O)N2CCCCC2)cc1C(=O)N(C)CC(=O)Nc1cccc(F)c1`, the activity, negative = inhibition was -21.7% [at 102 µM].

Regarding `CC(NC(=O)Nc1ccc2c(c1)OCO2)c1ccncc1` (stereo not drawn), the Potency was 50.1 µM (active).

As for `COc1cccc(Nc2nc3ccccc3c3nncn23)c1`, the Potency result is “inactive”.

For the molecule `CCc1ccc(NS(=O)(=O)c2ccc3[nH]cc(C(=O)NCCc4cccc(C)c4)c(=O)c3c2)cc1`, the Potency result was “inactive”.

Consider `Cc1cccc(C)c1N1CCN(S(=O)(=O)N2CCCCC2)CC1`, for which the Potency result was “inactive”.

Consider `O=S(=O)(c1ccc(Cl)cc1)c1nnn2c1nc(NC1CCCC1)c1sccc12`, for which the Potency result was “inactive”.

With `CCNS(=O)(=O)c1ccc(NC(=O)CSc2nc(-c3ccco3)cc(C(F)(F)F)n2)cc1`, the Potency entry is “inactive”.

For the origin of these results see PubChem BioAssay AID504332 (National Center for Advancing Translational Sciences (NCATS), 2011).
